NPR1 activator = GC-A (human) enzyme activation; activation, % at 10 µM; AID 1671463; P16066; actives 0.14% (n = 370,000); HEK293 GC-A cells, cGMP TR-FRET, EC30 ANP; 0% at EC30 ANP, 100% saturating ANP; in the data active = activation above about 40%
Target sequence (P16066 whole entry, looked up): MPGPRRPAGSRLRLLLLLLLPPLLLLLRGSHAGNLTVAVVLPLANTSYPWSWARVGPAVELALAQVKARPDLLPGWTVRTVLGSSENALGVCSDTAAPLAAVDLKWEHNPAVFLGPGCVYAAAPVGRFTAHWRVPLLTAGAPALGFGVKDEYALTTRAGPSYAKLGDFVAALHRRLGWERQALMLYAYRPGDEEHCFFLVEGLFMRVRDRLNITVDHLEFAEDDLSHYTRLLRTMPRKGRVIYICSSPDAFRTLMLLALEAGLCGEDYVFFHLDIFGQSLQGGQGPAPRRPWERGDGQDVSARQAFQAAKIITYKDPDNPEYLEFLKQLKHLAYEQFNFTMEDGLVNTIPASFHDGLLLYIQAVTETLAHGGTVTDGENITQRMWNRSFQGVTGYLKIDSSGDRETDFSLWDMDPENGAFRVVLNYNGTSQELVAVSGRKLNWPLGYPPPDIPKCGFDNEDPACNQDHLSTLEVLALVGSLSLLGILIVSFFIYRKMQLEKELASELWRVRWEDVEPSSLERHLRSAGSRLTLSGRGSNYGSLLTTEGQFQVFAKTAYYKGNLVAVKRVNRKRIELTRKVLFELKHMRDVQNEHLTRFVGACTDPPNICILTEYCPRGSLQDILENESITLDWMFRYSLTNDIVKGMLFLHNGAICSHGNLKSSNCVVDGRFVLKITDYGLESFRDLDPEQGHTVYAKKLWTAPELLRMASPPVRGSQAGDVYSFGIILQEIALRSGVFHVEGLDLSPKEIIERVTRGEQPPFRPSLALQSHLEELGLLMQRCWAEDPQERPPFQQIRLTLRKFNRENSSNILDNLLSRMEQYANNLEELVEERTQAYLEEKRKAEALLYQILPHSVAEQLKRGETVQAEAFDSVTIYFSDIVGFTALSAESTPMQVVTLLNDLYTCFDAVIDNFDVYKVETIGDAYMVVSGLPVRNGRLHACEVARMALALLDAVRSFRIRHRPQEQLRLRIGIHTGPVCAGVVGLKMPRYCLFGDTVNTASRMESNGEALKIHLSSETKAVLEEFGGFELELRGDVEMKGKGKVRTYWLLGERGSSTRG
TLR4-MyD88 BLA = inhibitors of human TLR4-MyD88 binding. HeLa CL3-4 TLR4/MyD88 BLA complementation, FRET ratio. actives 0.18% (n = 200,000). AID 861. inhibition, % at 8.4 µM. O00206+Q99836; in the data active = inhibition above about 25%;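 note: 0% = vehicle and 100% = reference inhibitor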
Neddylation inh = inhibitors of human cullin neddylation | P61081+Q13564 | TR-FRET cullin neddylation, biochemical | inhibition, % at 25 µM | actives 0.58% (n = 360,000); in the data active = inhibition above about 36%
NPR2 activator = GC-B (human) receptor activation; P20594; HEK293-GC-B cells, CNP EC30, cGMP TR-FRET; 0% at EC30 CNP, 100% saturating CNP; activation, % at 10 µM; actives 0.11% (n = 370,000); AID 1920062;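 active = activation at 10 µM reaching about 35% in either raw or pattern-adjusted values, limit read from the data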
TLR9-MyD88 block = inhibitors of human TLR9-MyD88 binding | CHO BLA complementation TLR9-MyD88, CCF4 FRET ratio | Q9NR96+Q99836 | actives 0.21% (n = 340,000) | inhibition, % at 4.98 µM;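 active = inhibition above the mean over all tested compounds plus 3 SD, cut at about 21% in these data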;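 note: 0% = DMSO only wells and 100% = clavulanate BLA inhibitor control wells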
NOD2 RIPK2 PPI = inhibitors of human NOD2-RIPK2 interaction. O43353. CHO BLA complementation NOD2-RIPK2, CCF4 ratio. inhibition, % at 4.98 µM. actives 0.38% (n = 360,000); in the data active = inhibition above about 21%;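 note: 0% = vehicle only and 100% = reference blocker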
Neddyl conf = confirmation of human cullin neddylation inhibitors. shares compounds with Neddylation inh. TR-FRET cullin neddylation biochemical assay. actives 13% (n = 1,800). calls only at 25 µM; in the data active = inhibition above about 40%;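 note: neddylation substrate is the cullin 1 ring ligase complex with SKP2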
* hit, by the source's call; i = inactive; nt = no result shown; + = active, no number. This is a sample that favours compounds with a hit; in the whole collection about 1.2% have one here.

SMILES	NPR1 activator	TLR4-MyD88 BLA	Neddylation inh	NPR2 activator	TLR9-MyD88 block	NOD2 RIPK2 PPI	Neddyl conf
C#CCN1CC(N(C)CCOC(=O)c2occ3ccccc23)CS1(=O)=O (configuration not stated)	-1	nt	nt	-9	nt	nt	nt
CCN(CC)CCCN(Cc1cc2cc3c(cc2[nH]c1=O)OCO3)C(=S)NCCCN(C)C	8	nt	44*	-1	2	3	i
CCOC(=O)c1cn2nc(Oc3cccc(F)c3)ccc2n1	2	nt	41*	-7	-8	-18	i
COc1ccc(CCNC(=O)c2cc3c(=O)n4ccccc4nc3n(CCN3CCOCC3)c2=N)cc1	6	nt	40*	-3	-2	-3	i
COCCOC(=O)c1cc(C(=O)c2cc(F)ccc2O)coc1=N	-1	-4	47*	-2	3	3	i
Cc1nc2scc(C)n2c(=O)c1S(=O)(=O)NCc1ccccc1Cl	5	nt	41*	0	6	-2	i
Cc1ccc(NC(=O)CN2C(=O)S/C(=C\c3ccc(-c4cccc(C(=O)O)c4C)o3)C2=O)cc1	nt	3	nt	nt	nt	nt	nt
CCCCCNC(=O)C(c1ccncc1)n1c(=O)c(-c2ccco2)nc2ccccc21 (configuration not stated)	-7	nt	20	2	nt	-11	nt
COc1ccc(OC)c2[nH]c(=O)c(CCNC(=O)c3ccc4c(c3)OCO4)cc12	-1	-16	41*	-6	2	-5	i
CN(C)CCCNC(=S)N(CCCN(C)C)Cc1cc2cc3c(cc2[nH]c1=O)OCO3	5	nt	27	2	0	8	nt
Nc1nonc1-n1nnc(C(=O)N/N=C/c2ccc3c(c2)OCO3)c1CSc1ccccc1	1	nt	42*	6	-5	-11	i
O=C1NC(c2ccccc2)=C(c2ccc3ccccc3n2)C(c2ccccc2)N1 (configuration not stated)	-31	7	44*	-18	-4	5	i
CC(=O)Nc1ccc(NC(=O)CSCCc2ccccn2)cc1	1	7	-1	5	0	4	nt
CN(C(=O)[C@@H]1CC=C[C@@H]2CCN(C3CCCCC3)C(=O)[C@@H]21)c1ccccc1	-4	nt	nt	-7	nt	nt	nt
O=C(NCc1ccccc1)C(c1ccncc1)n1c(=O)c(-c2ccccc2)nc2ccccc21 (configuration not stated)	-11	nt	18	-12	nt	-5	nt
S=c1[nH]nc(-c2cc(-c3ccccc3)n[nH]2)n1/N=C/c1ccccc1	-3	nt	12	-12	8	-1	nt
Nc1nnc(N)c2ccccc12	5	4	40*	-1	-3	-3	i
CCOC(=O)[C@@]12CCCC=C1N(CCc1ccc(Cl)cc1)C(=O)[C@H]2CC(=O)NCc1ccccc1	0	nt	nt	-2	nt	nt	nt
O=C(c1cc2c(s1)CCCC2)N1CCN(CCO)CC1	0	nt	-3	2	-6	-3	nt
c1ccc(Cn2c(SCc3cn4cccnc4n3)nnc2-c2ccco2)cc1	0	-12	37*	6	9	12	i
COc1ccc(C2=Cc3ccccc3C(CC(=O)C3CC3)N2c2ccc(-c3cc(OC)c(OC)c(OC)c3)cc2)cc1 (configuration not stated)	2	nt	42*	3	nt	-5	i
Cc1cccc(C)c1NC(=O)C(c1ccncc1)n1c(=O)c(-c2ccccc2)nc2ccccc21 (configuration not stated)	0	nt	62*	-4	nt	-2	+
CCOC(=O)C1=C(Cc2ccc(F)cc2)C(=O)c2ccccc2C1=O	9	-2	6	-3	16	30*	nt
COc1ccc(S(=O)(=O)N2CCOCC2)cc1NC(=O)COc1ccc2c(C)cc(=O)oc2c1	1	nt	32	5	-17	8	nt
O=C(OC12CCCN(C1)/C(=C/c1ccc(Cl)cc1)C2)c1cccc(F)c1 (configuration not stated)	-5	nt	nt	-13	nt	nt	nt
SMILES	NPR1 activator	TLR4-MyD88 BLA	Neddylation inh	NPR2 activator	TLR9-MyD88 block	NOD2 RIPK2 PPI	Neddyl conf
CC(C)=CCC[C@@]1(C(=O)O)[C@@H]2C/C=C(\C)CC/C=C(\C)CC[C@H]1[C@]1(CC2)CO1	2	nt	nt	1	nt	nt	nt
O=c1[nH]nc(Sc2ccccc2)c(=S)[nH]1	1	nt	-14	-1	-1	7	nt
COc1ccc(-c2cc3nc(NCCN4CCCC4)n(C)c(=O)c3s2)cc1OC	-2	nt	50*	-4	nt	1	+
O=C(N/N=C/c1cccn1-c1ccc(O)cc1)c1cccc2ccccc12	-4	nt	45*	-2	2	-4	i
NC(=O)c1ccc(-c2ccc(Br)cc2)o1	-1	0	-170	-6	-1	-1	nt
CCCCOc1ccc2ccccc2c1C=O	0	-13	-19	-4	11	5	nt
Cn1c2ccccc2c2cc(/C=N/NC(=O)c3cc(O)ccc3O)ccc21	-10	nt	52*	-8	1	4	nt
O=C(N[C@H](Cc1ccccc1)C(=O)N1CCN(C(=O)N2CCOCC2)CC1)[C@H]1O[C@@H](n2ccc(=O)[nH]c2=O)[C@H](O)[C@@H]1O	2	nt	nt	2	nt	nt	nt
COC(=O)C1CN(Cc2cn(CCC3OCCO3)nn2)CCS(=O)(=O)N1Cc1ccc(Cl)cc1 (configuration not stated)	-1	nt	nt	1	nt	nt	nt
O=C(COc1ccccc1F)N1N=C(c2cccs2)CC1c1ccco1 (configuration not stated)	1	nt	47*	-3	-13	3	i
COCC(C)NC(=O)c1ccc2nc(-c3ccccc3)c(-c3ccccc3)nc2c1 (configuration not stated)	-10	nt	41*	-7	-8	8	+
COc1ccc2[nH]c3c(NCc4ccco4)ncnc3c2c1	nt	9	nt	nt	nt	nt	nt
CN(c1ccccc1)S(=O)(=O)c1cccc(NC(=O)C2=NN(c3ccccc3)C(=O)CC2)c1	-2	nt	45*	-4	0	0	i
NC(=O)CSc1ncc(-c2ccc([N+](=O)[O-])cc2)[nH]1	0	-2	-40	-5	0	3	nt
Cc1cccnc1C(NC(=O)C1CCN(CCCOc2ccc(F)cc2)CC1)c1ccccc1 (configuration not stated)	-1	nt	-7	2	nt	20	nt
CCN1C(=S)N[C@@H](c2cccc(F)c2)C(C(=O)OC)=C1C	36	nt	-7	45*	-7	-7	nt
CCOC(=O)c1c(C)n(CCNC(C)=O)c2ccc(O)cc12	-1	-15	12	4	0	-12	nt
O=C(NN1C(=O)c2ccccc2NC1c1cccnc1)c1ccccc1 (configuration not stated)	4	-12	41*	7	-3	5	i
